Source: PubChem (National Center for Advancing Translational Sciences (NCATS))
G9a block = G9a (human) methyltransferase inhibition. Q96KQ7. G9a H3K9 monomethylation, AlphaScreen, 2 h. Potency, µM (titrated, usually from 102 µM), hits mostly inhibitors. 350,000 tested, 8.8% active. AID 504332; also: nearly all actives have a fitted effect of over 75% in size
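Readings reflect AlphaScreen signal from monomethyl-H3K9 antibody detection. HMT at 20 nM; substrate b-H3K9 500 nM; cofactor SAM 20 uM; 2 h RT reaction; compounds tested as titrations in qHTS with 15 min preincubation.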
HP1b chromo inh = blocks HP1-beta chromodomain binding to methylated histone tails. AID 540317. Potency, µM (doses to about 114 µM), actives largely listed as inhibitors. 390,000 tested, 0.56% active. P83916. AlphaScreen HP1-beta / biotin-H3K9me3 peptide binding; also: nearly all actives have a fitted effect of over 70% in size
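AlphaScreen: HP1-beta (50 nM) preformed 30 min with biotin-H3(1-18)K9me3 peptide (50 nM) in PBS pH 7.4, 0.01% Tween-20. Compound added for 30 min at RT, then streptavidin donor/nickel chelate acceptor beads (10 ug/mL) for 30 min.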
PLK1 PBD inh = blocks phosphopeptide binding to human PLK1 polo-box domain; Plk1 PBD binding of FITC phosphopeptide, fluorescence polarization; Potency, µM, most hits filed as inhibitors; 360,000 tested, 2.8% active; AID 720504; also: series mostly up to about 57 µM; nearly all actives have a fitted effect of over 65% in size
JMJD2A Tudor inh = inhibitors of human JMJD2A Tudor domain; AID 504339; Potency, µM (titrated, usually from 114 µM), hits mostly inhibitors; AlphaScreen JMJD2A-Tudor / H3K4me3 peptide binding; 390,000 tested, 4.4% active; also: nearly all actives have a fitted effect of over 50% in size
PI5P4Ka inh = inhibitors of human PI5P4K alpha. max response, %. AID 652105. PI5P4Kalpha enzyme, ADP-Glo luminescence, 60 min; stronger effect = lower value. P48426. 330,000 tested, 1.2% active; active = max response of -50% or lower; inconclusive = between -30% and -50%; inactive = -30% or higher; also: value at the top dose of about 77 µM
Target sequence (P48426 whole entry, looked up): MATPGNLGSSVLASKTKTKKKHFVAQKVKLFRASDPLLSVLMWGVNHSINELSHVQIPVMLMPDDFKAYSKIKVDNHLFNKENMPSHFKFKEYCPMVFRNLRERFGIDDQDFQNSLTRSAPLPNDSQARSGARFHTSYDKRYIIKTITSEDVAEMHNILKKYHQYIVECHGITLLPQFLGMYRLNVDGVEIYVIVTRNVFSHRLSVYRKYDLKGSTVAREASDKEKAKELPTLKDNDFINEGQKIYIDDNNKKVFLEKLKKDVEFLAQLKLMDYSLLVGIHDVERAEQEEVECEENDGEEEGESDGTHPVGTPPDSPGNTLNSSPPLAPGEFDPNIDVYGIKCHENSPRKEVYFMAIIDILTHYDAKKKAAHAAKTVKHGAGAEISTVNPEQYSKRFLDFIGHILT
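Luminescence from ADP-Glo served as readout of PI5P4Kalpha activity in a qHTS format. Reaction: enzyme, substrate, compound, ATP at 5 microM final, 60 min at RT.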
BAZ2B block = inhibitors of human BAZ2B bromodomain; Q9UIF8; AlphaScreen BAZ2B-H3K14Ac peptide displacement; Potency, µM (top dose mostly 114 µM), hits mostly inhibitors; 360,000 tested, 4.4% active; also: nearly all actives have a fitted effect of over 60% in size
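Multi-concentration screen (max 110 uM) measuring displacement of acetylated histone H3 peptide from BAZ2B by AlphaScreen, using 50 nM protein, 50 nM peptide and 10 ug/mL streptavidin donor plus Ni-chelate acceptor beads.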
Numbers stand for hits; – = inactive; ? = inconclusive; · = no result shown; [ ] = remark or other dose. An excerpt weighted towards active compounds, which were near 12% of everything screened. Unless noted, calls follow the shape of the dose curve; as a rule, active = well fitted curve in the direction sought with a large enough effect; inconclusive = small, poorly fitted or top-dose-only effect, or another doubt; inactive = no such curve, though single readings can be large; an effect the other way counts as inactive or inconclusive.

SMILES	G9a block	HP1b chromo inh	PLK1 PBD inh	JMJD2A Tudor inh	PI5P4Ka inh	BAZ2B block
Cc1cc(C)nc(Nc2nc3ccccc3o2)n1	–	–	–	–	–	–
CCC(Sc1ccc2nnc(-c3cccnc3)n2n1)C(=O)O (stereo not drawn)	50µM	–	–	–	-58	–
O=[N+]([O-])c1ccc(NNC(=S)Nc2ccccc2)cc1	?	56µM	?	50µM	?	50µM
Cc1cccc(N2CCN(S(=O)(=O)c3ccc4c(c3)CC(=O)N4C)CC2)c1C	–	–	–	–	–	–
CC(C)(C)C1=CC(=O)C(N2CCOCC2)=CC1=O	?	?	–	–	–	50µM
COc1cc(/C=C2\C(=O)N(CCC#N)N=C2C)c(Br)cc1OC(C)C	–	–	1.68µM	–	·	–
COc1cc2cc(C(c3nnnn3C(C)(C)C)N3CCc4ccccc4C3)c(=O)[nH]c2cc1OC (stereo not drawn)	?	?	?	?	·	–
CN(C)S(=O)(=O)c1ccc(C(=O)Nc2nnc(-c3cccs3)o2)cc1	–	–	?	79µM	–	?
Cc1ccccc1OCCn1c(=S)[nH]c2c(N)ncnc21	1.8µM	?	–	7.1µM	–	–
COc1cc(CNC(C)c2ccccc2)cc(Cl)c1OCC(=O)Nc1ccccc1 (stereo not drawn)	?	–	–	–	–	–
Cc1cc(=O)n2cccc(O)c2n1	·	–	?	?	–	13µM
Cc1cc(C)n(CC(=O)O)c(=O)c1[N+](=O)[O-]	45µM	–	–	–	–	–
CC(C)(C)OC(=O)N[C@@H](CCCCNC(=O)OCc1ccccc1)c1nnc([C@H](CCCCNC(=O)OCc2ccccc2)NC(=O)OC(C)(C)C)o1	–	–	–	–	–	–
O=C(c1ncn(Cc2ccccc2)c1C(=O)N1CCN(c2ccccc2)CC1)N1CCN(c2ccccc2)CC1	·	–	–	?	–	·
O=C(NC(=O)c1ccc(Cl)cc1)Nc1cc(N2CCCCC2)ncn1	·	–	26.7µM	79.4µM	–	·
CC(=O)N1CCN(c2ccc(NC(=O)c3ccc(C(C)(C)C)cc3)cc2)CC1	11.2µM	–	–	–	·	–
N#CC1=C(N)SC(N)=C(C#N)C1c1ccoc1	2µM	·	·	·	·	25µM
N#Cc1c(-c2ccccc2)cc(C2CC2)nc1SCC(=O)O	11µM	–	?	–	–	–
CCn1ncc(NC(=S)Nc2ccc3c(c2)OCO3)c1C(N)=O	20µM	–	–	–	–	–
COCC(C)Nc1nc(C)c(C(C)=O)s1 (stereo not drawn)	45µM	–	–	–	–	?
CSc1ncccc1C(=O)N1CCC1(C)C(=O)NC(C)C (stereo not drawn)	·	·	–	·	–	·
